Assay in all cases: NCI-60 one-dose screen, 48 h (100 = growth as untreated, 0 = no growth, -100 = all killed)
Conditions in all cases: 10 µM unless noted

Test [1] deals with HCT-15 colon.
Test [2] has as its system HT29 colon.
Test [3] relates to SNB-75 CNS.
Test [4] concerns SNB-19 CNS.
In test [5] the test system is PC-3 prostate.
Test [6] relates to SK-MEL-5 melanoma.
In test [7] the test system is UACC-62 melanoma.
The test system of test [8] is LOX IMVI melanoma.
For test [9], the system named is SK-MEL-28 melanoma.
Test [10] relates to U251 CNS.

Molecules are shown by their SMILES. The panel holds about 83,000 compounds, 20% with a hit somewhere; the sample as a whole holds those more often.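 Testing used 96-well plates and a 48-hour single-concentration exposure. Example: -40 means 40% of the starting cells died.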 Unmarked numbers belong to inactive results. The source made the active and inactive calls. The calls were made as follows: active = growth percent below 10; inactive = the rest.

The text below walks through data of PubChem BioAssay (NCI).

In the case of `O=c1c2cc(Cl)ccc2oc2ccc(OCCCCCN3CCCCCC3)cc12`, the growth in test [1] is 30%; in [2] it was 5.64% (active); in [3] it was 92.3%; in test [4], 91.5%; in test [5], 83.2%; in [6], 62.9%. Moreover, the figures for the growth in test [7], in test [8] and in test [9] were 85.4%, 73.2% and 107%, respectively.

Turning to `ClCCn1cnc2c(SCc3ccccc3Cl)ncnc21`, the growth in test [1] was 21.3%; in test [2], 26.3%; in [3] it was 79.2%; in test [10], 30.4%; in [5], 38.7%; in test [6], 38.4%. For the same molecule, the growth in test [7] is 33.7%; in test [8] it was 7.06% (active); in test [9] it was 47.3%.

For `NC(N)=N/N=C/c1cccc(Cl)c1Cl`, the growth in test [1] was 82.7%; in [2] it was 24%; in test [3] it was 63.8%; in [4], 85.8%; in test [5], 89.2%; in test [6], 85.6%. Moreover, the growth in test [7] was 90.5%; in [8], 76.4%; in test [9] it was 99.2%.

As to `N/C(=N\O)c1ncc(-c2ccc(C(F)(F)F)cc2)c(NC2CCCCCC2)n1`, the growth was -62.4% [100 µM] (active) in [1]; -91.6% [100 µM] (active) in test [2]; -41.4% [100 µM] (active) in test [3]; -12.7% [100 µM] (active) in test [4]; -88.9% [100 µM] (active) in test [5]; -85.8% [100 µM] (active) in test [6]. Also, the growth in [7] was -88.2% [100 µM] (active); in test [8] it was -73.5% [100 µM] (active); in test [9], 10.3% [100 µM].

In the case of `O=[N+]([O-])c1ccc(SSc2ccc([N+](=O)[O-])cc2Cl)c(Cl)c1`, the growth in [1] is 105%; in [2], 98.2%; in [3] it was 84%; in [4], 99.5%; in [5], 93.2%; in test [6], 95.5%. The results for the growth in test [7], in [8] and in test [9] were 79.7%, 77.3% and 109%, respectively.

Regarding `C=CCCCCOc1cccc(/C=C2\N=C3SCCCN3C2=O)c1`, the growth in test [1] was 90%; in test [2], 90.1%; in [3], 91.1%; in test [4], 99.9%; in [5] it was 95.3%; in [6], 99%. Moreover, the growth in test [7] was 87.6%; in test [8], 88.7%; in test [9], 108%.

For the molecule `O=C(Nc1cccc(N=Cc2c(O)ccc3ccccc23)c1)c1ccccc1`, the growth in [2] is 90.9%; in test [3], 77.9%; in test [4], 101%; in [10], 92.6%; in test [5], 86.9%; in [6] it was 91.3%. Moreover, the figures for the growth in test [7], in test [8] and in test [9] were 94.4%, 96.1% and 107%, respectively.

As to `CC(=O)Nc1c(Br)cc2c(c1Br)Cc1cc(Br)ccc1-2`, the growth in [1] is 91.7%; in [2], 52.8%; in [3], 74.3%; in test [4], 79.4%; in test [5], 67.8%; in [6] it was 88.2%. Besides, the growth in test [7] was 72.2%; in [8] it was 20.7%; in test [9] it was 98.3%.

In the case of `COc1cc2c(cc1OC)-c1cc(OC)c(OC)cc1C(CN(C)C)C2` (stereo not given), the growth in test [1] is 78.2% [100 µM]; in test [2], 78.4% [100 µM]; in test [3], -56.2% [100 µM] (active); in [4], 7.08% [100 µM] (active); in [5], 56.3% [100 µM]; in test [6] it was 73.4% [100 µM]. In addition, the growth in test [7] was 20.4% [100 µM]; in [8] it was 71.1% [100 µM]; in test [9] it was 41.4% [100 µM].

As for `CCc1onc(-c2ccc(OC)cc2)c1-c1ccccc1OCCN(CC)CC`, the growth in [1] was 98.2%; in [2], 60.3%; in test [3], 60.9%; in [4], 91.3%; in test [5] it was 75.1%; in [6] it was 81%. Moreover, the growth in [7] was 97.7%; in test [8], 71.9%; in test [9], 100%.

As to `COc1cc(CN(CCC(O)N2CCCC2=O)Cc2ccc3c(c2)OCO3)cc(OC)c1OC` (stereo not given), the growth in test [1] was 97.5%; in [2], 98.3%; in [3], 93.7%; in test [4], 99.5%; in test [5] it was 89.5%; in test [6], 111%. In addition, the figures for the growth in test [7], in [8] and in [9] were 101%, 94.9% and 117%, respectively.

Turning to `CCCCOC(=O)c1cc(O)c(O)c(O)c1`, the growth in test [1] is 49.1%; in test [2], 85.3%; in [3], 55.6%; in [4], 88.9%; in test [5], 80.4%; in [6] it was 93.5%. Moreover, the values for the growth in [7], in [8] and in [9] were 62%, 74.4% and 90.6%, respectively.

In the case of `O=[N+]([O-])c1ccc(Sc2nc(Cl)nc(NC3CCCC3)n2)cc1`, the growth was -92.4% [100 µM] (active) in test [1]; -72.6% [100 µM] (active) in [2]; -100% [100 µM] (active) in [3]; -95.5% [100 µM] (active) in test [4]; -89.5% [100 µM] (active) in [5]; -90.3% [100 µM] (active) in test [6]. For the same molecule, the growth was -97.4% [100 µM] (active) in test [7], -87.9% [100 µM] (active) in test [8] and -97.8% [100 µM] (active) in test [9].

On to `C[N+](C)(C)CCCCCCCCCC[N+](C)(C)C`, for which the growth in test [1] was 107%; in test [3], 89.3%; in test [4], 98.7%; in test [10] it was 91.1%; in test [5] it was 89.3%; in test [6], 97.4%. The figures for the growth in test [7], in [8] and in test [9] were 91.7%, 84.7% and 104%, respectively.

Regarding `C[C@@H]1N=C(c2ccc3ccccc3c2)Nc2nc3ccccn3c2C1=O`, the growth in test [2] is 5.93% (active); in [3], 37.1%; in [4] it was 53.3%; in [10], 32.5%; in [5], 52%; in test [6], 35.3%. In addition, the growth in test [7] was 48.8%; in test [8], 48.5%; in test [9] it was 59.9%.

As to `COc1ccc2[nH]cc(C3(c4c[nH]c5ccc(OC)cc45)C(=O)Nc4ccc(F)cc43)c2c1`, the growth in test [2] was 68%; in [3] it was 42.9%; in [4], 97.2%; in test [10] it was 82.5%; in test [5], 9.66% (active); in test [6], 84.1%. In addition, the growth is 82.3% in test [7], 58.5% in test [8] and 96.4% in [9].

In the case of `CCCCOc1nc2ccc(C)cc2cc1/C=C/C(=O)/C=C(O)/C=C/c1cc2cc(C)ccc2nc1OCCCC`, the growth in test [2] was 101%; in test [3], 92.7%; in test [4] it was 96.2%; in [10] it was 88.3%; in test [5], 99%; in [6], 105%. Further, the values for the growth in test [7], in [8] and in test [9] were 87.6%, 91.6% and 107%, respectively.

`O=C1OCC2=C1C(c1ccccc1)c1cc3c(cc1N2CCO)CCC3` (stereo not given): the growth was 6.75% (active) in [2]; 64.4% in test [3]; -12.2% (active) in test [4]; 12% in test [10]; 15.7% in test [5]; -29.2% (active) in test [6]. Further, the growth is 31.7% in test [7], 28.5% in test [8] and 42.7% in [9].

`COc1cccc(NC(=O)OC(C)C)c1`: the growth was 105% in test [2]; 96.7% in test [3]; 116% in test [4]; 94.9% in [10]; 93.5% in test [5]; 109% in test [6]. Further, the results for the growth in [7], in [8] and in test [9] were 108%, 102% and 108%, respectively.

On to `C=C1C(=O)O[C@H]2[C@H]1CC/C(COC(=O)NCc1c[nH]c3ccc(OC)cc13)=C\CC[C@@]1(C)O[C@@H]21`, for which the growth in test [2] was -53.2% (active); in test [3], 63.2%; in [4] it was 64.4%; in test [10] it was 9.85% (active); in test [5] it was -2.65% (active); in test [6], 15.1%. The growth in test [7] is -31.6% (active); in test [8], -59.6% (active); in [9], -23.9% (active).

`COc1cc(/C=N/NC(=O)Cn2c(-c3ccc(C)o3)nc3ccccc32)ccc1OCc1ccccc1`: the growth in test [2] is 87.2%; in test [3], 83.2%; in test [4], 79.6%; in [10], 88.5%; in [5], 63.1%; in test [6] it was 76.6%. Further, the growth in test [7] was 77.8%; in [8] it was 88.1%; in [9], 99.1%.

Take `Cc1[nH]c2ccccc2c1C1=CC(=O)C=CC1=O`: the growth in [2] was 105%; in test [3] it was 82.8%; in test [4], 93%; in test [10] it was 72.4%; in test [5], 79.3%; in test [6], 85.6%. Also, the results for the growth in [7], in test [8] and in [9] were 75.9%, 79.1% and 104%, respectively.

In the case of `CN(C)CCNC(=O)n1cc(-c2ccncc2)c(-c2cc(O)cc(Cl)c2)n1`, the growth was 88.5% in test [2]; 103% in [3]; 106% in test [4]; 81.6% in [10]; 112% in [5]; 77.3% in test [6]. For the same molecule, the growth was 36.4% in test [7], 76.3% in [8] and 35.2% in test [9].

On to `CCSc1cnnc2ccccc12`, for which the growth was 106% in test [2]; 89.3% in [3]; 106% in [4]; 102% in test [10]; 104% in test [5]; 107% in test [6]. In addition, the figures for the growth in [7], in test [8] and in [9] were 102%, 103% and 107%, respectively.

Turning to `CN1C2CCC1/C(=C\c1ccc(F)cc1)C(=O)/C2=C/c1ccc(F)cc1`, the growth in test [2] is 15.5%; in [3] it was 59.6%; in test [4], 55.7%; in test [10] it was 16.2%; in [5], 34.5%; in [6], 40.1%. In addition, the growth in [7] was 26.4%; in test [8], 28.2%; in [9], 73%.

With `Cc1cc(C#Cc2ccc(C(C)(C)C)cc2)ccc1-n1c(/C=C/c2c(Cl)cccc2Cl)nc2ccccc2c1=O`, the growth in [2] was 93.2%; in test [3] it was 82%; in [4], 105%; in [10], 93.9%; in [5], 80.8%; in test [6], 106%. The values for the growth in test [7], in [8] and in [9] were 101%, 87.3% and 126%, respectively.

For the molecule `COc1ccc(-c2cc(C(=O)Nc3ccc(C)cc3)nc3[nH]c(=O)sc23)cc1`, the growth in test [2] is 81.4%; in [3], 102%; in test [4], 57.7%; in test [5] it was 73.8%; in [6], 37.2%; in test [7], 31.3%. The figures for the growth in [8] and in [9] were 77.7% and 70%, respectively.

In the case of `COc1ccc(/C=C/C(=O)CCC(=O)O)cc1OC`, the growth is 101% in test [2]; 90.5% in test [3]; 111% in [4]; 107% in [10]; 111% in test [5]; 109% in test [6]. Moreover, the growth was 110% in test [7], 99.7% in test [8] and 112% in [9].

For the molecule `O=S(=O)(Nc1ccc2ccccc2c1)N1CCCCC1`, the growth is 40.9% in test [2]; 52% in [3]; 90.2% in [4]; 57.2% in test [10]; 61% in test [5]; 59.8% in [6]. Besides, the growth in [7] was 56%; in test [8] it was 51.8%; in [9] it was 73.6%.
